The source of these data is article PMC5540273 (PLoS ONE, 2017).

SMILES strings stand for the structures.

Test systems include PRKCH; PRKCI; PRKCQ; PRKD1; PRKD2; PRKD3; PRKG1; PRKG2; PRKX.
What all share (conditions): concentration: 1 μM, replicates: in singlicate; n = 1
In a further test the test system is T1, PRKR.
T1 construct: gene EIF2AK2
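Further: KINOMEscan kinase panel screen.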

On to `c1ccc(-c2ccnc3[nH]ccc23)cc1` [SB-693578], for which the “%Inh” value with PRKCH was found to be 0%; with PRKCI it was 13%; with PRKCQ it was 0%; in the test on PRKD1, 0%; in the test on PRKD2, 0%; in the test on PRKD3 it was 0%. Moreover, the “%Inh” value with PRKG1 is given as 0%; with PRKG2, 2%; in the test on PRKR, 0%; in the test on PRKX, 0%.

As for `Cc1ccc(NC(=O)Nc2ccccc2F)cc1-c1ccc(C(=O)Nc2ccncc2)cc1` [GSK1398477], the “%Inh” value in the test with PRKCH is given as 39%; in the test on PRKCI, 0%; with PRKCQ, 19%; in the test with PRKD1 it was 0%; in the test with PRKD2 it was 4%; in the test with PRKD3, 23%. Moreover, the “%Inh” value with PRKG1 was 8%; in the test with PRKG2 it was 0%; in the test on PRKR, 0%; in the test on PRKX, 49%.

As for `Nc1nccc(-c2c(-c3ccc(F)cc3)ncn2C2CCN(Cc3ccccc3)CC2)n1` [SB-219980], the “%Inh” value was 0% in the test on PRKCH; 0% with PRKCI; 0% in the test on PRKCQ; 0% in the test on PRKD1; 3% with PRKD2; 0% in the test with PRKD3. The “%Inh” value in the test on PRKG1, in the test with PRKG2, with PRKR and in the test with PRKX was 0% throughout.

For `Cn1cncc1C(=O)NC1CCN(c2ccnc(Nc3ccc(F)cc3)n2)C1` (centres unmarked) [GSK1379717], the “%Inh” value is recorded as 0% with PRKCH; 7% in the test with PRKCI; 0% in the test with PRKCQ; 0% in the test with PRKD1; 0% in the test with PRKD2; 4% in the test with PRKD3. Moreover, the “%Inh” value in the test on PRKG1 was 0%; in the test with PRKG2, 99.3%; in the test on PRKR, 0%; in the test on PRKX, 0%.

For the compound `Cc1cccc2c(-c3ccncn3)c(-c3ccc(F)cc3)nn12` [GW515532], the “%Inh” value in the test on PRKCH stood at 33%; in the test with PRKCI, 26%; in the test with PRKCQ it was 9%; with PRKD1, 3%; in the test with PRKD2, 0%; with PRKD3, 32%. The “%Inh” value in the test on PRKG1 came to 8%; in the test on PRKG2, 0%; with PRKR, 0%; in the test with PRKX, 5%.
